Each sequence was assayed against C17orf103 (assay: pooled miR-30 sensor sort-seq; sequence = guide strand). Conditions: shRNA.
Note: reference of the scale not given here.

In order of rising sensor-assay potency score (higher = more potent):
1. ACGTACTTCTGGATGTACCAGC  -1.62
2. TGGGACCTCGGTGTGCTGCAGG  -1.5
3. TTCTCCTTGACGTACTTCTGGA  -0.93
4. TCATGACATCCGTTGAGCCGGA  -0.377
5. TTGAGCCGGACAGTGAACTGGC  -0.109

The sequences below were run against C17orf48 in the same assay as above. Conditions: shRNA.

In order of rising sensor-assay potency score (higher = more potent):
1. TTGAGGACTATTCAGTTCCGTA  -1.1
2. ATCTTCTAGAAACTTAGTGTTA  -1.09
3. TTCTTGTAATTCATAATTCTAT  -1
4. TATACTGTGCATTATATCCATC  -0.953
5. TACACTGCTCGTATTTTGGAGA  -0.905
6. ATCGATGATATCTCCAAGCTGA  -0.464
7. TATGTCTGTAGTATCGCCGCCT  -0.223
8. TTCAATAACTCCTTCTAGGTTG  -0.121
9. TGATCTTCTAGAAACTTAGTGT  0.0518
10. TATCTTCATACACTGCTCGTAT  0.128
11. TAGTGTTAAGTTTAGAGTGTGT  0.18
12. TTCAACATCATTTTGTCAGGAT  1.06

The sequences below were run against C17orf64 in the same assay as above. Conditions: shRNA.

In order of rising sensor-assay potency score (higher = more potent):
1. TTAAAGAATCTTTCTTGACATG  -1.34
2. TTCCTTTATCCTCTTCCTCTTG  -0.925
3. TCTTTCTTGACATGGTCCTGGG  -0.903
4. TTGAGTTTTGGTTTTTGAGAAA  -0.844
5. TGTACTTGTAAAGTCGGCGAAG  -0.717
6. TTCATGCCGCTGATGTTGCTGT  -0.699
7. TTGGTGTACTTGTAAAGTCGGC  -0.519
8. TTTTTGATAAGGACAATTCTTT  -0.341
9. TTGGGCAGACTGTCTTCCCGGT  -0.108
10. TTTCTTGACATGGTCCTGGGAT  -0.0819
11. ATCTTTCTTGACATGGTCCTGG  -0.00122
12. TTTATTCCTAATTAAGACCTGA  0.154

These sequences were tested against C17orf71 in the same assay as above. Conditions: shRNA.

In order of falling sensor-assay potency score (higher = more potent):
1. TTCCACAACACTTTTCTTCCAG  0.741
2. TTTCTTGCTTAGAACTAGCTCC  0.179
3. TTTGCCAACTGGACAATCCTTA  0.137
4. TTCATCTTCAGCTCTAGTCCTG  0.0154
5. TCATCTTCAGCTCTAGTCCTGA  -0.0647
6. TTTAAGTTTATCAGCATCCGAA  -0.269
7. TTGACTGGTAGGCACTGTGGGC  -0.647
8. TTGATGCTTCCAGAACTCGTGT  -0.713
9. TTGTGTCTAAGTCTCCTTCATC  -0.792
10. TATTGTGATATAGCACAGGCGG  -1.08
11. TTAGCTTCCAGTCTTTGCCAAC  -1.08
